From PubChem BioAssay (Tox21)
Records with an inconclusive call do not appear. Activity calls are given as the source filed them. Unless noted, calls come from the whole dose curve; as a rule, active = well fitted curve in the direction sought with a large enough effect in the repeat runs; inconclusive = weak or mixed curves; inactive = no such curve, though single readings can be large; an effect the other way counts as inactive or inconclusive.

How the values were obtained:
[1] = qHTS assay to identify small molecule agonists of the sonic hedgehog signaling (Shh) pathway - cell viability counter screen (AID 1259366); note: nearly all actives have a fitted effect of over 50% in size
Method in brief: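 Cytotoxicity counter screen run in the same wells as the Shh reporter assay. NIH/3T3 cells carrying a Gli1 response element–driven luciferase were treated with DMSO-dissolved compounds for 24hr, and live-cell protease activity was measured with CellTiter-Fluor.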

[2] = qHTS assay to identify small molecule antagonists of the sonic hedgehog signaling (Shh) pathway - cell viability counter screen (AID 1259367); note: nearly all actives have a fitted effect of over 55% in size
Method in brief: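 Viability was read by CellTiter-Fluor fluorescence in the same wells, reagent added 23 hr into compound treatment and incubated 1 hr at 37C. The 3T3 Gli1-Luc reporter cells (2,000/well) received conditioned medium after compound and ran 24 hr.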

[3] = qHTS assay to identify small molecule agonists of the sonic hedgehog signaling (Shh) pathway (AID 1259368; calls by dose curve;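 note: NIH/3T3-derived 3T3Gli1-Luc cells carrying a stable Gli1-driven firefly luciferase reporter; series mostly up to about 92 µM; nearly all actives have a fitted effect of over 15% in size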)
Method in brief: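 Cells of a mouse NIH/3T3 clone stably expressing luciferase under the Gli1 transcriptional response element are exposed to test chemicals for 24 hr at 37 C. Pathway activation is detected as a rise in luminescence.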

[4] = qHTS assay to identify small molecule antagonists of the sonic hedgehog signaling (Shh) pathway (AID 1259369; calls by dose curve; note: nearly all actives have a fitted effect of over 45% in size)
Method in brief: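 Cells are plated and held 4hr at 37 C, compounds (DMSO) are pinned in, conditioned medium is added to stimulate the pathway, and after 24hr luciferase reagent is added for 30min before luminescence is read.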

[5] = target: Estrogen receptor beta (Homo sapiens) (UniProt Q92731); test: qHTS assay to identify small molecule agonists of the estrogen receptor beta (ER-beta) signaling pathway (AID 1259377; active = well fitted activation curve with a large enough effect in the signal ratio in the repeat runs, not every such curve was filed as active; the % refers to the signal ratio)
Method in brief: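 HEK293T ER-beta-UAS-bla; 2% charcoal-stripped FBS; cells pre-incubated 6 hr, compound 16 hr, 37C/5% CO2; LiveBLAzer B/G FRET substrate 2 h RT; fluorescence intensity read.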

[6] = target: Estrogen receptor beta (Homo sapiens) (UniProt Q92731); test: qHTS assay to identify small molecule antagonists of the estrogen receptor beta (ER-beta) signaling pathway (AID 1259378; active = well fitted inhibition curve with a large enough effect in the signal ratio in the repeat runs, not every such curve was filed as active; the % refers to the signal ratio)
Method in brief: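 Antagonist mode: compounds added to beta-lactamase reporter HEK293T ER-beta-UAS cells stimulated with E2 (1nM final), 16 hr at 37C. LiveBLAzer B/G FRET substrate, 2 hours room temperature, fluorescence read-out.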

[7] = qHTS assay to identify small molecule agonists of the androgen receptor (AR) signaling pathway in the presence of an antagonist - cell viability counter screen (AID 1259379);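 note: MDA-kb2 human breast cancer cells carrying an MMTV luciferase reporter; series mostly up to about 92 µM; nearly all actives have a fitted effect of over 25% in size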
Method in brief: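 Cytotoxicity is assessed by CellTiter-Fluor in MDA-kb2 cells carrying an MMTV-driven luciferase reporter. Cells receive 3.0uM nilutamide plus compounds at 15 concentrations and incubate 16 hr at 37C without CO2 before fluorescence reading.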

[8] = qHTS assay to identify small molecule agonists of the estrogen receptor beta (ER-beta) signaling pathway - cell viability counter screen (AID 1259380); note: nearly all actives have a fitted effect of over 30% in size
Method in brief: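 Cytotoxicity is measured in parallel with the reporter screen: after 16 hr compound exposure at 37C and a 2 hr LiveBLAzer step, CellTiter-Glo is added to the same ER-beta-UAS-bla HEK293T wells and luminescence read after 30 min.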

[9] = qHTS assay to identify small molecule antagonists of the estrogen receptor beta (ER-beta) signaling pathway - cell viability counter screen (AID 1259382);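 note: HEK293T cells carrying ER-beta-UAS-bla reporter stimulated with estradiol; series mostly up to about 92 µM; nearly all actives have a fitted effect of over 55% in size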
Method in brief: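 Cytotoxicity counter screen multiplexed with the beta-lactamase antagonist assay: GripTite HEK293T ER-beta-bla cells were treated 16 hr with test chemicals in the presence of 1nM 17-beta-estradiol, and viability was measured by CellTiter-Glo.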

[10] = target: Androgen receptor (Homo sapiens) (UniProt P10275); test: qHTS assay to identify small molecule agonists of the androgen receptor (AR) signaling pathway in the presence of an antagonist (AID 1259381; calls by dose curve; note: nearly all actives have a fitted effect of over 15% in size)
Method in brief: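 Agonist-mode confirmation screen: human MDA-kb2 cells stably expressing luciferase under an MMTV promoter bearing AR and GR response elements, co-treated with 3.0uM nilutamide (final). Luminescence measured after 16hr compound incubation.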
% is set by controls: 0 for no effect and ±100 for the full control effect.

Chain of Estrogen receptor beta (Homo sapiens) (Q92731 whole entry, looked up): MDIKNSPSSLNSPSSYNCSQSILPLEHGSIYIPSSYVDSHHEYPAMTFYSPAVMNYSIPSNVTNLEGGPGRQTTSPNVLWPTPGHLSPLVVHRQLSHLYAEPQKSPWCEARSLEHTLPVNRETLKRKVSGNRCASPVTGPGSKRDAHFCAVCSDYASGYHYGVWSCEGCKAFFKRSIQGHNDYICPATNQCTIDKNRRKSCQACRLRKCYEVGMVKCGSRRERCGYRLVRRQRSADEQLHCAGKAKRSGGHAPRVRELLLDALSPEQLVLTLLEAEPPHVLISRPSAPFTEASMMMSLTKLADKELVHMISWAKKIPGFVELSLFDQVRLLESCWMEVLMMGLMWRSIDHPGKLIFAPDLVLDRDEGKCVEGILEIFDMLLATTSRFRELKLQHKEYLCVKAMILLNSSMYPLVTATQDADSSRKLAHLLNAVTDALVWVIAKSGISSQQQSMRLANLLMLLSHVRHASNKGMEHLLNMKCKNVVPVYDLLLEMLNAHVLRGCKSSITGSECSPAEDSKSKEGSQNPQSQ
Chain of Androgen receptor (Homo sapiens) (P10275 whole entry, looked up): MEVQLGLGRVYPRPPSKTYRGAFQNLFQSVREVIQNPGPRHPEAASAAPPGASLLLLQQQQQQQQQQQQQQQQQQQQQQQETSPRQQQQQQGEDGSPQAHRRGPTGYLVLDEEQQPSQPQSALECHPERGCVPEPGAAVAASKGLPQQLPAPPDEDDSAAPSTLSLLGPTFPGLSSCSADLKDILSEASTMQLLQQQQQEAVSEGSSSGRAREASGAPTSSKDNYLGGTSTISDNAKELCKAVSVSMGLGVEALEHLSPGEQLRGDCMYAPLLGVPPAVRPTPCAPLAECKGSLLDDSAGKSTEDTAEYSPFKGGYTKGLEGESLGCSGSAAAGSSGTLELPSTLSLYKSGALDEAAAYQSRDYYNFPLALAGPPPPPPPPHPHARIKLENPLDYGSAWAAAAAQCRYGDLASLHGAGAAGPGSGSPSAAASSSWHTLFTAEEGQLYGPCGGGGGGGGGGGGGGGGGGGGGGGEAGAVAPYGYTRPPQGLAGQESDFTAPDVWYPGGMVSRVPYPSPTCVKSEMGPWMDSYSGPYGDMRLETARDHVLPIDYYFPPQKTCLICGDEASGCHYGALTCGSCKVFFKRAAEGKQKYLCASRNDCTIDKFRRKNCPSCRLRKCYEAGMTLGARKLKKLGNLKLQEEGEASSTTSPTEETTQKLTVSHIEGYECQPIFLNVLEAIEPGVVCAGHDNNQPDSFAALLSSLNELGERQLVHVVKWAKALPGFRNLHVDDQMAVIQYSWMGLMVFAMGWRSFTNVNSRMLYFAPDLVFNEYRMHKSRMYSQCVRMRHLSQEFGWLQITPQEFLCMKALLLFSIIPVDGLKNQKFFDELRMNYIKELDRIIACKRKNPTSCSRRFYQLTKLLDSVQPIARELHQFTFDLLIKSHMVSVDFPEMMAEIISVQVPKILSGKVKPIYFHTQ

CCCCC(O)/C=C(C)/C=C/C=C/C(=O)N1CCCC1=O (stereo not given)
inactive: outcome [1] | outcome [2] | outcome [3] | Potency [4] | Potency [5] | outcome [6] | outcome [7] | Potency [8] | outcome [9]

CNC(C)=O
inactive: outcome [1] | outcome [2] | outcome [3] | Potency [4] | Potency [5] | outcome [6] | outcome [7] | Potency [8] | outcome [9]

C=CCON/C(CCC)=C1\C(=O)CC(C)(C)C(C(=O)OC)=C1O
inactive: outcome [1] | outcome [2] | outcome [3] | Potency [4] | Potency [5] | outcome [6] | outcome [7] | Potency [8] | outcome [9]

CCCC(C)C(O)CC (stereo not given)
inactive: outcome [1] | outcome [2] | outcome [3] | Potency [4] | Potency [5] | outcome [6] | outcome [7] | Potency [8] | outcome [9]

CN(C)CCc1c[nH]c2ccc(CS(=O)(=O)N3CCCC3)cc12
inactive: outcome [1] | outcome [2] | outcome [3] | Potency [4] | Potency [5] | outcome [6] | outcome [7] | Potency [8] | outcome [9]

CC(C)(C)c1ccc(C(=O)CCCCl)cc1
inactive: outcome [1] | outcome [2] | outcome [3] | Potency [4] | Potency [5] | outcome [6] | outcome [7] | Potency [8] | outcome [9]

C/C=C(\C)C=O
inactive: outcome [1] | outcome [2] | outcome [3] | Potency [4] | Potency [5] | outcome [6] | outcome [7] | Potency [8] | outcome [9]

CN(C)CCCN(C)C
inactive: viability change, negative = cytotoxic [1] -8.84% [at 8.39 µM] | viability change, negative = cytotoxic [2] 4.7% [at 8.39 µM] | activity change [3] 0.31% [at 8.39 µM] | activity change, negative = inhibition [4] 5.84% [at 8.39 µM] | activation [5] -0.616% [at 8.39 µM] | activity, negative = inhibition [6] 14.4% [at 8.39 µM] | activity change, negative = cytotoxicity [7] 4.3% [at 8.39 µM] | activity change, negative = cytotoxicity [8] 5.46% [at 8.39 µM] | activity change, negative = cytotoxicity [9] -0.979% [at 8.39 µM]

Cc1cc(=O)oc2cc(O[C@@H]3SC[C@@H](O)[C@H](O)[C@H]3O)ccc12
inactive: outcome [1] | outcome [2] | outcome [3] | Potency [4] | Potency [5] | outcome [6] | outcome [7] | Potency [8] | outcome [10] | outcome [9]

C/C=C/C(=O)CCCC
inactive: outcome [1] | outcome [2] | outcome [3] | Potency [4] | Potency [5] | outcome [6] | outcome [7] | Potency [8] | outcome [9]

C/C(Cl)=C/CCl
inactive: outcome [1] | outcome [2] | outcome [3] | Potency [4] | Potency [5] | outcome [6] | outcome [7] | Potency [8] | outcome [10] | outcome [9]

CC(=O)c1c(C)cc(C(C)(C)C)cc1C
inactive: outcome [1] | outcome [2] | outcome [3] | Potency [4] | Potency [5] | outcome [6] | outcome [7] | Potency [8] | outcome [9]

BrCCOc1ccccc1
inactive: outcome [1] | outcome [2] | outcome [3] | Potency [4] | Potency [5] | outcome [6] | outcome [7] | Potency [8] | outcome [9]

Cc1cc(N)no1
inactive: outcome [1] | outcome [2] | outcome [3] | Potency [4] | Potency [5] | outcome [6] | outcome [7] | Potency [8] | outcome [9]

CCCCCCCCC1CO1 (stereo not given)
inactive: outcome [1] | outcome [2] | outcome [3] | Potency [4] | Potency [5] | outcome [6] | outcome [7] | Potency [8] | outcome [10] | outcome [9]

CCCCS
inactive: outcome [1] | outcome [2] | outcome [3] | Potency [4] | Potency [5] | outcome [6] | outcome [7] | Potency [8] | outcome [9]

C=CCN(CC=C)CC=C
inactive: outcome [1] | outcome [2] | outcome [3] | Potency [4] | Potency [5] | outcome [6] | outcome [7] | Potency [8] | outcome [9]

Cc1ccc(NC(N)=O)cc1
inactive: outcome [1] | outcome [2] | outcome [3] | Potency [4] | Potency [5] | outcome [6] | outcome [7] | Potency [8] | outcome [9]

O=S(=O)(O)c1ccc(Cl)cc1
inactive: outcome [1] | outcome [2] | outcome [3] | Potency [4] | Potency [5] | outcome [6] | outcome [7] | Potency [8] | outcome [9]

CCCCN1C(=O)c2ccccc2C1=O
inactive: outcome [1] | outcome [2] | outcome [3] | Potency [4] | Potency [5] | outcome [6] | outcome [7] | Potency [8] | outcome [9]

CCCCCCCCCCCC(C)=O
inactive: outcome [1] | outcome [2] | outcome [3] | Potency [4] | Potency [5] | outcome [6] | outcome [7] | Potency [8] | outcome [9]

CCc1ncc(C)[nH]1
inactive: outcome [1] | outcome [2] | outcome [3] | Potency [4] | Potency [5] | outcome [6] | outcome [7] | Potency [8] | outcome [10] | outcome [9]

NNC(=O)OCc1ccccc1
inactive: outcome [1] | outcome [2] | outcome [3] | Potency [4] | Potency [5] | outcome [6] | outcome [7] | Potency [8] | outcome [10] | outcome [9]

Clc1cc(Cl)c(Cl)c(Cl)c1Cl
inactive: outcome [1] | outcome [2] | outcome [3] | Potency [4] | Potency [5] | outcome [6] | outcome [7] | Potency [8] | outcome [9]

Cc1cc(C)c(N)c(Cl)c1
inactive: outcome [1] | outcome [2] | outcome [3] | Potency [4] | Potency [5] | outcome [6] | outcome [7] | Potency [8] | outcome [9]
